{
  "source": "paper PMC7862700",
  "about": "“An all-to-all approach to the identification of sequence-specific readers for epigenetic DNA modifications on cytosine”",
  "assay_in_all_cases": "DAPPL (digital affinity profiling via proximity ligation, sequencing); 10 mM Tris-HCl pH 7.5, 50 mM NaCl, 1 mM DTT, 4% glycerol, room temperature, 30 min; GST-TFs on glutathione beads, 16-mer random dsDNA library, 0.1% formaldehyde crosslink after washing; high values mean tight binding",
  "conditions_in_all_cases": "protein: recombinant; tags: N-terminal GST; dsDNA, one strand shown",
  "key": {"FLI1": {"biological_target": "T1, FLI1 (Homo sapiens, UniProt Q01543 1-452)", "T1 sequence": "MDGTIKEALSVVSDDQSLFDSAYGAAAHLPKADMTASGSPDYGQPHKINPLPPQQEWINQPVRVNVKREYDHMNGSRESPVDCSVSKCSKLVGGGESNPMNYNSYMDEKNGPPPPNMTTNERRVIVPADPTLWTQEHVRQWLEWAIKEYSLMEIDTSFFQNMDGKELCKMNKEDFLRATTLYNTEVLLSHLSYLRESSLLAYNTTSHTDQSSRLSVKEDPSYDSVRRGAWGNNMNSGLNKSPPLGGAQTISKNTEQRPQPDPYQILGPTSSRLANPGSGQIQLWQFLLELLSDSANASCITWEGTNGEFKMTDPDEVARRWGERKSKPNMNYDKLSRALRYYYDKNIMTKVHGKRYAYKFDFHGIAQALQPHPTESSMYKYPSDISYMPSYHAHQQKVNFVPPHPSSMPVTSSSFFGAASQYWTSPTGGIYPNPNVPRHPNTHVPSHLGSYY", "in_short": "(§1)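 Sequencing on an Illumina NextSeq500 followed washing, crosslinking with 0.1% formaldehyde, proximity ligation (BsaI/T4 ligase, 1 h, 37 °C) and PCR amplification of pools that had been incubated for 30 min at room temperature with 200 nmole of a random double-stranded 16-mer DNA library in Tris/NaCl/DTT/glycerol buffer. Each pool held DNA-barcoded human transcription factors, expressed in yeast as GST fusions and captured on glutathione beads, plus a tag-only sample. Binding signal is a hexamer's read frequency for a factor divided by its frequency in the tag-only sample.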"}, "ELK1": {"biological_target": "T2, ELK1 (Homo sapiens, UniProt P19419 1-428)", "T2 sequence": "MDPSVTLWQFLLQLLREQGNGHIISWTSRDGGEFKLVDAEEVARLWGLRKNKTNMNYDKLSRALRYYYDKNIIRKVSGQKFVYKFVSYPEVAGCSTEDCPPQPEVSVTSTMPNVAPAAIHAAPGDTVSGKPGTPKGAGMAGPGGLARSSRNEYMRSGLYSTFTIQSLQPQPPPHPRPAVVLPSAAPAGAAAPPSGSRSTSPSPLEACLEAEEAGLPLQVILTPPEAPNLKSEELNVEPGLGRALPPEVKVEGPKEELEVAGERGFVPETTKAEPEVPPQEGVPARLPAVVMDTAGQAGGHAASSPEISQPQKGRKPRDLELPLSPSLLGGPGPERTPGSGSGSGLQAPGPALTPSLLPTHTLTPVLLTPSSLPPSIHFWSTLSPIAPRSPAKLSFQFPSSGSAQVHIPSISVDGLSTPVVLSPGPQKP", "in_short": "as §1"}, "GABPA": {"biological_target": "T3, GABPA (Homo sapiens, UniProt Q06546 1-454)", "T3 sequence": "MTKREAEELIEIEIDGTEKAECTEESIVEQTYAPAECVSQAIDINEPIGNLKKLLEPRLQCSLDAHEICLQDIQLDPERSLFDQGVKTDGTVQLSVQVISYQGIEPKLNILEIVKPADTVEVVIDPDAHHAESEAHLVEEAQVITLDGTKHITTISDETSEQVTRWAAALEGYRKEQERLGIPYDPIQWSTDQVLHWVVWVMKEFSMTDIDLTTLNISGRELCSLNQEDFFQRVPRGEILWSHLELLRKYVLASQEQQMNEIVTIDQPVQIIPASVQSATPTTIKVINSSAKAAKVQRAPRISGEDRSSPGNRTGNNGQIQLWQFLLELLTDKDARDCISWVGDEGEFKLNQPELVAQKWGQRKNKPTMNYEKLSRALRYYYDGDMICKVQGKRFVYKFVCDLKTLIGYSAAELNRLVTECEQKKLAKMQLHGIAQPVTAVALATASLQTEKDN", "in_short": "as §1"}, "ERG": {"biological_target": "T4, ERG (Homo sapiens, UniProt P11308 1-479)", "T4 sequence": "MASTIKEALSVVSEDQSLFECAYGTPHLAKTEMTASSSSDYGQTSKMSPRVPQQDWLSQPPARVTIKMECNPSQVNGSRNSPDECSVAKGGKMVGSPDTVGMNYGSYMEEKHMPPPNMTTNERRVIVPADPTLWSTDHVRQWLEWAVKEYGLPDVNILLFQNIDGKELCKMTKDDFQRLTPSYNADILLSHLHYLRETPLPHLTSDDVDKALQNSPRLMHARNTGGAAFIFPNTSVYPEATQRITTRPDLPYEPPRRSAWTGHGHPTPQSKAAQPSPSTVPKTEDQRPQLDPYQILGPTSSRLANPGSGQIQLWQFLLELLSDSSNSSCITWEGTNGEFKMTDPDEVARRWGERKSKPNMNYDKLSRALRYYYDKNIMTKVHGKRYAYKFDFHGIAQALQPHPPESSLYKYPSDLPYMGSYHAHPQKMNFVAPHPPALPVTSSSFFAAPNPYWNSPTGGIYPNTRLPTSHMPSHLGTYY", "in_short": "as §1"}, "ELF1": {"biological_target": "ELF1 (Homo sapiens, UniProt P32519 1-619)", "sequence (P32519 whole entry)": "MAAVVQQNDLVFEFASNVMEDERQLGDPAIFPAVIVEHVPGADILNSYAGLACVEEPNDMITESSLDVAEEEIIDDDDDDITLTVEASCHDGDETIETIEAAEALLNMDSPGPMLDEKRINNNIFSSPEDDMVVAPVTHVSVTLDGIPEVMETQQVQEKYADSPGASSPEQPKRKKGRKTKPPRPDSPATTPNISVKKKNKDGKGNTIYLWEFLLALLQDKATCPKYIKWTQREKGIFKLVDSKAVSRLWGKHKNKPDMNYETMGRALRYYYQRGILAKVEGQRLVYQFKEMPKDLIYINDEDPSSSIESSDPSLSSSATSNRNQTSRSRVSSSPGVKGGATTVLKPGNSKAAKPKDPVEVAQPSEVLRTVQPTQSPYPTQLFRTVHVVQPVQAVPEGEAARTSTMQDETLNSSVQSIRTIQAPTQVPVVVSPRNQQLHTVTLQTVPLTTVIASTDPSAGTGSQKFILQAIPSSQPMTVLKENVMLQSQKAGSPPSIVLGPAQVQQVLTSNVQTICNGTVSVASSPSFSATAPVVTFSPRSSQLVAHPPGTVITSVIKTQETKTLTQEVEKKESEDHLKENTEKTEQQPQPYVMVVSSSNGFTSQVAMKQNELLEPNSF", "in_short": "as §1"}, "EHF": {"biological_target": "T5, EHF (Homo sapiens, UniProt Q9NZC4 1-300)", "T5 sequence": "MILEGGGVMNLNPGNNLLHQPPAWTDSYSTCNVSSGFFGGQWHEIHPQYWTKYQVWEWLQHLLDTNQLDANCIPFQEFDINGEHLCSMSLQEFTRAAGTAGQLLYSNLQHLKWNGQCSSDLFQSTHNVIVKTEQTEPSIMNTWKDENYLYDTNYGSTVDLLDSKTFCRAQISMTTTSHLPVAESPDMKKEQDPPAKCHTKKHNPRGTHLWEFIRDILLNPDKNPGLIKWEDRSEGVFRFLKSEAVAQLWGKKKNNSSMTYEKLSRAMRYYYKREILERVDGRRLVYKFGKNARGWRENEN", "in_short": "as §1"}, "SPIB": {"biological_target": "SPIB (Homo sapiens, UniProt Q01892 1-262)", "sequence (Q01892 whole entry)": "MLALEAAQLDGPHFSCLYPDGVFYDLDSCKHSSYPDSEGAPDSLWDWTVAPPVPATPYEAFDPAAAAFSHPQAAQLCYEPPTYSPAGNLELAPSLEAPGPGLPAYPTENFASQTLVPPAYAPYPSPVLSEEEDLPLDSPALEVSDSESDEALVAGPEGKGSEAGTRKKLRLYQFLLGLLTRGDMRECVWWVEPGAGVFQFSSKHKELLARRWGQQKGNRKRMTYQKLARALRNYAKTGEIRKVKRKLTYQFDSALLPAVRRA", "in_short": "as §1"}, "ELK3": {"biological_target": "T6, ELK3 (Homo sapiens, UniProt P41970 1-407)", "T6 sequence": "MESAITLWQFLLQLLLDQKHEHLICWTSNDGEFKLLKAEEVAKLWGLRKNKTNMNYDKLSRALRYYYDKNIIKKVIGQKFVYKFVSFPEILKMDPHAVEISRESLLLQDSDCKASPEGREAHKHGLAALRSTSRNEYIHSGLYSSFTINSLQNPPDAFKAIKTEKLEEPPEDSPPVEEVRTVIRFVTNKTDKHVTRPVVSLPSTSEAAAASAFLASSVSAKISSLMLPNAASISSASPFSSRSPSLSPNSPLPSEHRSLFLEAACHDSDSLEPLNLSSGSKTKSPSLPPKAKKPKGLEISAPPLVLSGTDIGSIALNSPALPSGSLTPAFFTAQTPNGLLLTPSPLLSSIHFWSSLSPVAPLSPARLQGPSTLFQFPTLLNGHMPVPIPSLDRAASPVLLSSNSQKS", "in_short": "as §1"}, "FEV": {"biological_target": "T7, FEV (Homo sapiens, UniProt Q99581 1-238)", "T7 sequence": "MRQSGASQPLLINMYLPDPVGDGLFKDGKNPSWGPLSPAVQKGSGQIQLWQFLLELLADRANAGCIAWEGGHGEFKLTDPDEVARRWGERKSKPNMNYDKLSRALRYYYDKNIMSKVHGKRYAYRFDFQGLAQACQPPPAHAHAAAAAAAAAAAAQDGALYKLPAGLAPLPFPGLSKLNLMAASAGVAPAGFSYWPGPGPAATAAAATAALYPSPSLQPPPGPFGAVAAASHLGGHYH", "in_short": "as §1"}},
  "data": [
    {"sequence": "GCAACC", "values": [
      {"measurement": "binding signal", "setting": "FLI1", "result": "1.06 fold enrichment (6-mer frequency, TF over GST control)"},
      {"measurement": "binding signal", "setting": "ELK1", "result": "1.07 fold enrichment (6-mer frequency, TF over GST control)"},
      {"measurement": "binding signal", "setting": "GABPA", "result": "1.06 fold enrichment (6-mer frequency, TF over GST control)"},
      {"measurement": "binding signal", "setting": "ERG", "result": "1.04 fold enrichment (6-mer frequency, TF over GST control)"},
      {"measurement": "binding signal", "setting": "ELF1", "result": "1.13 fold enrichment (6-mer frequency, TF over GST control)"},
      {"measurement": "binding signal", "setting": "EHF", "result": "1.11 fold enrichment (6-mer frequency, TF over GST control)"},
      {"measurement": "binding signal", "setting": "SPIB", "result": "1.04 fold enrichment (6-mer frequency, TF over GST control)"},
      {"measurement": "binding signal", "setting": "ELK3", "result": "1.09 fold enrichment (6-mer frequency, TF over GST control)"},
      {"measurement": "binding signal", "setting": "FEV", "result": "1.17 fold enrichment (6-mer frequency, TF over GST control)"}
    ]}
  ]
}
